m-calpain inh: calpain II (pig) inhibition | AID 1236 | purified calpain II, fluorogenic peptide substrate, 30 min | inhibition, % at 16 µM | 220,000 tested, 0.37% active;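 active = inhibition above about 50%, limit read from the data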
MIN6 prolif: MIN6 beta-cell proliferation induction. MIN6 cells proliferation, ATPlite luminescence, 48 h; cells starved in 0.2% serum; 100% = growth in 10% serum. 330,000 tested, 0.29% active. AID 2380. proliferation, % at 10 µM;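 active = compounds whose signal lies at least 3.5 SD above the mean of all wells on their plate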;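 note: 0% = DMSO-treated cells in low-serum medium and 100% = 10% serum control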
aDG glyco up: alpha-DG glycosylation activation. Pro5-aDG cells, alpha-DG glycosylation AlphaScreen (IIH6); 0% Pro5, 100% B10-LARGE cell signal. activation, % at 10 µM. 360,000 tested, 0.22% active;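 active = activation of at least 8% versus controls, or a plate z-score of at least 8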;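 note: Pro5 are CHO cells carrying HIG-tagged alpha-DG that lacks glycosylation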
FAS TE block: inhibitors of human fatty acid synthase thioesterase domain; P49327; recombinant FAS-TE, OMFH fluorogenic substrate, fluorescence endpoint; 360,000 tested, 0.67% active; inhibition, % at 15 µM;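 active = compounds whose normalised, plate-corrected inhibition of enzyme fluorescence in the single-dose primary screen is 50% or more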;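 note: 0% = DMSO with enzyme and 100% = substrate without enzyme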
H9c2 TAG inh: triacylglycerol accumulation inhibition | H9c2 cells, Nile Red lipid (TAG) fluorescence; cells loaded with 200 µM oleic acid | inhibition, % at 12.5 µM | 230,000 tested, 0.66% active;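 active = pattern-corrected inhibition of lipid staining of at least 50% with the nuclear-stain viability signal not falling by more than 50%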;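 note: 0% = DMSO wells and 100% = triacsin C control wells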
H9c2 protect: protects H9c2 cardiomyocytes from peroxide injury; H2O2 injury protection, ATPLite, 2 h; protection from H2O2 cell death, % at 20 µM; 360,000 tested, 0.63% active;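 active = compounds giving at least 50% protection of heart cells from peroxide-induced death in the single-dose screen, raw or plate-pattern-corrected value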;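 note: 0% = DMSO wells with peroxide and 100% = DMSO wells without peroxide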
FAS-TE inh conf: confirmation of human fatty acid synthase thioesterase inhibitors | shares compounds with FAS TE block | recombinant FAS-TE, OMFH fluorogenic substrate, fluorescence | inhibition, % at 15 µM | 2,300 tested, 45% active | AID 624325;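 active = compounds inhibiting the enzyme by at least 50% at 15 µM in any one of the replicates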;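 note: 0% = enzyme with DMSO only and 100% = wells lacking enzyme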
* marks the source's active call; other numbers are inactive results. An excerpt weighted towards active compounds, which were near 2.3% of everything screened.

`COc1ccc(N2CCN(C(=O)CSc3ccc([N+](=O)[O-])cc3)CC2)cc1` gave m-calpain inh -9.4, MIN6 prolif -2.7, aDG glyco up -0.1, FAS TE block 60.1*, H9c2 protect -6.9 and FAS-TE inh conf 33.4*.
`O=C1[C@H]2[C@@H](c3ccc(F)cc3)N3C(=O)N(c4cccc(F)c4)C(=O)[C@@]3(Cc3ccc(Cl)cc3)[C@H]2C(=O)N1C1CCCCC1` gave MIN6 prolif -7.5, aDG glyco up 0.9, FAS TE block 71.2*, H9c2 TAG inh 26.9, H9c2 protect -7.0 and FAS-TE inh conf 28.4.
Screening CN(C)S(=O)(=O)c1ccc(C(=O)Nc2nc(-c3cc4ccccc4o3)cs2)cc1 returned m-calpain inh -97.4, MIN6 prolif -6.3, aDG glyco up 2.6, FAS TE block -8.7 and H9c2 protect -25.5.
For Cc1ccc2c(c1)[C@H]1[C@H](CO2)[C@H](c2ccccc2)[C@]2(C)C(=O)Nc3ccc(Br)cc3C(=O)N12 the results were MIN6 prolif -5.7, aDG glyco up 0.0, FAS TE block 95.7*, H9c2 protect -1.9 and FAS-TE inh conf 26.2.
For Cc1cccc(N2C(=O)N3[C@H](c4ccc(F)cc4)[C@@H]4C(=O)N(C5CCCCC5)C(=O)[C@@H]4[C@]3(Cc3ccc(Cl)cc3)C2=O)c1 the results were MIN6 prolif -5.9, aDG glyco up 0.7, FAS TE block 92.7*, H9c2 TAG inh -2.2, H9c2 protect -8.1 and FAS-TE inh conf 20.7.
For CN(C)[C@H]1CCN([C@@H]2CS(=O)(=O)N[C@H]2COCc2ccccc2)C1 the results were aDG glyco up 0.0, FAS TE block -7.2 and H9c2 protect 2.2.
`c1ccc(-c2nnc(-c3ccccn3)nc2NC2CCCCC2)cc1` gave m-calpain inh 5.8, MIN6 prolif -5.5, aDG glyco up 3.4, FAS TE block -45.1, H9c2 TAG inh -131.7 and H9c2 protect 35.6.
O=C(N/N=C/c1cc(Cl)ccc1O)c1cccnc1 was read as MIN6 prolif -3.3, aDG glyco up 0.9, FAS TE block 13.1 and H9c2 protect 45.1.
`O=C(/C=C/c1ccc(Cl)c([N+](=O)[O-])c1)Nc1ccc(NC(=O)c2ccco2)cc1` gave m-calpain inh -30.6, aDG glyco up -0.6, FAS TE block 12.1, H9c2 TAG inh 12.6 and H9c2 protect 23.5.
`COc1ccccc1[C@H]1C(c2cccc(Cl)c2)=NN(c2ccccc2)[C@@H]1CO` gave aDG glyco up 1.5, FAS TE block 26.9, H9c2 TAG inh 0.8 and H9c2 protect -13.3.
`C[C@@]12C(=O)Nc3cc(F)c(F)cc3C(=O)N1[C@H]1c3ccccc3OC[C@@H]1[C@@H]2c1ccccc1` gave aDG glyco up 0.0, FAS TE block 75.9*, H9c2 TAG inh 10.8, H9c2 protect -6.0 and FAS-TE inh conf 44.1*.
For O=C(CCNC(=O)c1ccc([N+](=O)[O-])cc1)NCCc1ccc(Cl)cc1 the results were MIN6 prolif 1.5, aDG glyco up 0.0, FAS TE block 61.7*, H9c2 protect -1.0 and FAS-TE inh conf 69.9*.
For Cc1cc(NC(=O)COC(=O)CCNS(=O)(=O)c2ccccc2)n(-c2ccccc2)n1 the results were MIN6 prolif 1.5, aDG glyco up -0.1, FAS TE block -7.4, H9c2 TAG inh 10.5 and H9c2 protect 1.0.
For O=[N+]([O-])c1ccc(/C=N/Nc2nc(N3CCOCC3)nc(N3CCOCC3)n2)cc1 the results were m-calpain inh 26.0, MIN6 prolif -2.9, aDG glyco up 0.0, FAS TE block 50.5*, H9c2 TAG inh -1.9, H9c2 protect 3.2 and FAS-TE inh conf 22.7.
CCC(C)(C)C1CCC(=NNS(=O)(=O)c2ccc(C)c([N+](=O)[O-])c2)CC1 (centres undefined) was read as m-calpain inh 1.6, MIN6 prolif -2.8, aDG glyco up 0.0, FAS TE block 72.7*, H9c2 protect 1.9 and FAS-TE inh conf 57.9*.
For COc1ccc(CN(C(=O)CNC(=O)c2ccco2)C(C(=O)NCC2CCCO2)c2ccccc2)cc1 (centres undefined) the results were MIN6 prolif 0.0, aDG glyco up 0.1, FAS TE block -5.3 and H9c2 protect 2.8.
Screening CCOc1ccccc1Nc1nnc(SC(C)C(=O)Nc2nc(-c3ccccc3)cs2)s1 (centres undefined) returned m-calpain inh -43.2, MIN6 prolif -3.8, aDG glyco up 0.2, FAS TE block 75.6*, H9c2 protect -1.4 and FAS-TE inh conf 17.9.
Screening O=C(Nc1cc(S(=O)(=O)N2CCOCC2)ccc1O)c1ccc2c(c1)S(=O)(=O)c1ccccc1C2=O returned m-calpain inh -22.3, MIN6 prolif -0.5, aDG glyco up -0.3, FAS TE block 57.4*, H9c2 TAG inh -10.6, H9c2 protect 5.7 and FAS-TE inh conf 30.5.
For Nc1[nH]c(C(=O)c2ccccc2)c(-c2cccnc2)c1C(=O)NC1CCCCC1 the results were aDG glyco up 0.4 and FAS TE block -2.9.
Cc1csc(N(C(=O)CCNC(=O)c2ccc([N+](=O)[O-])cc2)c2ccccc2)n1 was read as m-calpain inh 13.5, MIN6 prolif -2.4, aDG glyco up 0.3, FAS TE block 72.4*, H9c2 protect 4.8 and FAS-TE inh conf 78.1*.
For O=C(Nc1cccc(C(=O)O)c1)/C(=C/c1cccc([N+](=O)[O-])c1)NC(=O)c1cccc(Br)c1 the results were MIN6 prolif 0.1, aDG glyco up 0.1, FAS TE block 62.4*, H9c2 TAG inh -2.8, H9c2 protect -5.6 and FAS-TE inh conf 57.6*.
For COc1ccc(-n2c(SCc3ccc([N+](=O)[O-])cc3)nnc2-c2ccccc2)cc1 the results were m-calpain inh 35.7, MIN6 prolif 0.0, aDG glyco up -0.1, FAS TE block 56.0*, H9c2 protect 3.7 and FAS-TE inh conf 51.1*.
CCCCn1c(N)c(N(CCOC)C(=O)c2cnc(C)cn2)c(=O)[nH]c1=O was read as MIN6 prolif 2.7, aDG glyco up -0.2, FAS TE block -7.1, H9c2 TAG inh 1.9 and H9c2 protect 5.4.

Bioassay records from PubChem.
